Hits are enriched below; roughly 1.3% of the tested compounds scored in any of these assays.
Rpn11 block = Rpn11 (PSMD14) deubiquitinase inhibitors, primary screen, biochemical, fluorescence polarization, uHTS. human 26S proteasome, Ub4-pepOG fluorescence polarization; 20S core pre-blocked with epoxomicin. calls only at 20 µM. 0.59% of 360,000 active. AID 588493, 2011;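 active means inhibition at 20 µM, scaled to each plate's controls, above about 33%, limit read from the data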
Neddylation inh = inhibitors of cullin neddylation, primary screen, biochemical, TR-FRET, uHTS, NAE and Ubc12; inhibition, % at 25 µM; 0.58% of 360,000 active; AID 651699, 2012; in the data active means inhibition above about 36%
PKA-R1A activ = activators of PKA-R1A holoenzyme, primary screen, biochemical, fluorescence polarization, Cy5-IP20, bovine R1A, mouse PKAc | PKA-R1A dissociation; scaled: DMSO 0%, 113 µM cGMP 100% | activation, % at 11.4 µM | 0.083% of 340,000 active;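 active means percent activation above the mean of all tested compounds plus 3 SD, cut at about 19% in these data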;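 further: higher means more PKAc released from R1A so a rise in polarization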
PKA-R2B act = activators of PKA-R2B holoenzyme, primary screen, biochemical, fluorescence polarization, Cy5-IP20, human. cAMP-dependent protein kinase catalytic subunit beta (Homo sapiens) + cAMP-dependent …. PKA-R2B holoenzyme dissociation; R2B truncated from residue 108, S112A mutant; 0% DMSO only, 100% 113 µM cGMP. activation, % at 11.4 µM. 0.079% of 340,000 active. AID 504700, 2011;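 active means activation above a cutoff set at the mean over all compounds plus 3 SD, cut at about 18% in these data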;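 further: higher means more holoenzyme dissociation and a rise in polarization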
Rpn11 inh conf = Rpn11 (PSMD14) deubiquitinase inhibitors, confirmation, biochemical, fluorescence polarization, single concentration; purified human 26S proteasome, Ub4-pepOG fluorescence polarization; proteasome pretreated with epoxomicin; inhibition, % at 20 µM; shares compounds with Rpn11 block; 29% of 1,900 active
MMP-2 counter = MMP-2 enzyme inhibition, confirmation, counter-screen for RPN11 inhibitor project, biochemical, fluorescence, single concentration; shares compounds with Rpn11 block; recombinant MMP-2, FRET peptide cleavage fluorescence; inhibition, % at 20 µM; 4% of 1,900 active;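 further: human MMP-2 activated beforehand with APMA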
Thrombin FP = bovine thrombin protease inhibition, confirmation, counter-screen for Rpn11 inhibitor project, biochemical, fluorescence polarization, single concentration | bovine thrombin cleavage of Ub4-pepOG | 13% of 1,900 active | shares compounds with Rpn11 block | AID 602333, 2012 | inhibition, % at 20 µM;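 active means mean inhibition at least 40% at 20 µM, or signal 3 deviations below plate average, so some actives read negative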;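 further: plate controls were thrombin with DMSO for no effect and buffer wells lacking thrombin for full effect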
Target sequence (P00735 whole entry, looked up): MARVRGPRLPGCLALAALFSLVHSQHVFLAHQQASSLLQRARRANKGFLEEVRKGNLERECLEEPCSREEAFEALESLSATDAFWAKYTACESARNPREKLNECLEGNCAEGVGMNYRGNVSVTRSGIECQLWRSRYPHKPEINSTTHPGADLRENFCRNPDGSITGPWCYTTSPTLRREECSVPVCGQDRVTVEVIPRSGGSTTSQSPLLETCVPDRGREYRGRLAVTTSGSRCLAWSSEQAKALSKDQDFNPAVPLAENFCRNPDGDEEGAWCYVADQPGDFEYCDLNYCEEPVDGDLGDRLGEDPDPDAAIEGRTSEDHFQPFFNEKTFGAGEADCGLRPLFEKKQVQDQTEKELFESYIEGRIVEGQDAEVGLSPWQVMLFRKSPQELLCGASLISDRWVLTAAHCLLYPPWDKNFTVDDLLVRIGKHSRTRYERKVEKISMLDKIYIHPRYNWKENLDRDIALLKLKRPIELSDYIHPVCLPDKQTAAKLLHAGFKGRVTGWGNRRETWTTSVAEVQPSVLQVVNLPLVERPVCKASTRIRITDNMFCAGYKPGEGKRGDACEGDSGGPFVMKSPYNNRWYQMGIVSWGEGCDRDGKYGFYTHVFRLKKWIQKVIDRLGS
Numbers without * were called inactive; i = inactive; · = no result shown; + = active, no number. Unless noted, no stated cut-off is given here; in the data, active means inhibition above about 40%; inactive means the rest.

SMILES	Rpn11 block	Neddylation inh	PKA-R1A activ	PKA-R2B act	Rpn11 inh conf	MMP-2 counter	Thrombin FP
Nc1cc2nc[nH]c2cc1N	+	-10.3	-8.6	-18.1	-19.3	3.4	-29.2
Cc1cc(C)c2c(N)c(C(=O)c3ccc(Cl)cc3)sc2n1	i	31.0	-3.6	-0.3	·	·	·
COCCn1c(SCC(=O)c2c[nH]c3ccccc23)nnc1-c1ccncc1	i	1.3	4.3	0.2	·	·	·
COc1cc(OC)c(OC)cc1/C=C/c1cc(C(F)(F)F)[nH]c(=O)n1	+	12.8	4.1	-7.6	22.2	-14.1	2.5
Cc1cc(/C=C2\SC(=S)NC2=O)c(C)[nH]1	+	-8.6	-7.3	1.6	44.6*	17.4	38.2
Cc1onc(-c2ccccc2)c1C(=O)Nc1ccncc1	i	0.9	-7.7	-16.8	·	·	·
Cc1ccc(C(=O)NCc2ccccn2)cc1NC1=NC2CS(=O)(=O)CC2S1 (stereo not drawn)	i	4.5	-4.7	-6.1	·	·	·
COc1ccc(NC(=O)c2nc(S(=O)(=O)Cc3cccc(C)c3)ncc2Cl)c(OC)c1	+	7.0	0.5	-7.8	27.1	-34.6	-8.7
CCOC(=O)c1ccccc1NC(=O)CSc1nc2[nH]ncc2c(=O)[nH]1	i	6.0	6.0	3.6	·	·	·
CCn1nc(NC(=O)c2ccccn2)c2cc3cccc(C)c3nc21	+	·	6.6	-5.4	4.2	-25.5	14.9
Cn1c(=O)n(C)c2cc3[nH]cnc3cc21	i	8.3	-10.8	-2.5	·	·	·
CCOc1cc(NC(=O)C(C)C)c(OCC)cc1NC(=O)Nc1ccccc1	i	8.3	-5.5	-0.7	·	·	·
CC1(C)Cc2cccc(Oc3cc(NN4CCCCC4)c([N+](=O)[O-])cc3[N+](=O)[O-])c2O1	i	1.2	6.2	-2.1	·	·	·
O=c1[nH]c2ccccc2nc1NCCN1CCOCC1	+	11.9	-2.2	-6.6	-12.6	-16.6	-4.1
CCOc1ccc(/C=N/NC(=O)c2nnn(-c3nonc3N)c2-c2ccc(OCC)cc2)cc1	i	13.3	-4.9	4.4	·	·	·
CCOC(=O)C1=C(C)N=c2s/c(=C/c3ccc(OCC(=O)O)c(OC)c3)c(=O)n2C1c1ccc(Cl)cc1 (stereo not drawn)	+	65.3*	1.8	9.5	92.7*	-10.2	-7.2
O=c1[nH]c(=S)[nH]c2c1C(c1ccc(Br)cc1)c1c([nH]c(=S)[nH]c1=O)O2	+	5.4	8.7	3.6	49.0*	22.1	27.9
O=C(CSc1ncccc1C(=O)O)c1cccc(C(F)(F)F)c1	+	-2.3	-4.7	2.4	-4.2	-26.9	-11.8
CC1=C(C(=O)c2ccccc2)C(c2ccc(N3CCOCC3)cc2)NC(=O)N1 (stereo not drawn)	+	0.9	-9.9	2.2	50.6*	-17.7	41.0*
O=C(NN1C(=O)/C(=C/c2cccs2)SC1=S)c1cccnc1	+	-13.3	·	·	1.6	-9.1	-8.4
CCN1C(=O)CS/C1=C(\C#N)S(=O)(=O)c1ccccc1	+	6.8	-14.8	-5.7	33.5	16.4	22.8
O=C(COC(=O)CCNS(=O)(=O)c1ccc(Cl)cc1)Nc1ccccc1OC(F)F	+	7.2	-0.4	-3.8	-21.1	-38.4	-24.2
COc1ccc(-c2cc(NCCc3ccncc3)n3ncnc3n2)cc1	i	25.0	-1.4	-17.5	·	·	·
